Hit rate of the full screen: of about 190,000 compounds, about 1,300 (0.68%) were called active. Many of the other results were omitted from the sample, so actives are more common in it than they were. Values without a mark were called inactive. No stated cut-off is given here; in the data, active means inhibition above about 50%; inactive means the rest.

The target in this assay is Mannose-6-phosphate isomerase (Homo sapiens) (UniProt P34949). In words: human PMI inhibitors, high substrate, primary screen, biochemical, fluorescence intensity, high mannose 6-phosphate (AID 1220). The note with it: recombinant PMI enzyme, coupled fluorescence intensity; at 20 µM; hits give high values.
Chain of Mannose-6-phosphate isomerase (Homo sapiens) (P34949 whole entry, looked up): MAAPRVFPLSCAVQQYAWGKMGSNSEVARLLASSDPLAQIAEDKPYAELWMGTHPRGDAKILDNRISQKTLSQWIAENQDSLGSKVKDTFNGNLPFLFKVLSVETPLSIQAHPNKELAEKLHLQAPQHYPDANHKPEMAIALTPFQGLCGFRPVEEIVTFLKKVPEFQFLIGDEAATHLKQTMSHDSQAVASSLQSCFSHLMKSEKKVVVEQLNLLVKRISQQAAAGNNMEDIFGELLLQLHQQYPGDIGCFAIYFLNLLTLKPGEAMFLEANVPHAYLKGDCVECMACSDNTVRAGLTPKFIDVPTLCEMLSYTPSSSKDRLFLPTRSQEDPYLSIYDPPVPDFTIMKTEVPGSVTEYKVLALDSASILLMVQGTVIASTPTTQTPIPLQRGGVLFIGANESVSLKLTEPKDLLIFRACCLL
In general, inhibition refers to the change of the read-out against control, counted positive when it falls. As to `CC(=O)N1c2ccccc2NC2=C(C(=O)CCC2)C1c1cccnc1` (stereo not given), the inhibition is 6.7%.

In the case of `C=CCc1cccc(/C=N/c2ncccc2O)c1O`, the inhibition is 34.3%. Turning to `N#CC1=C2SCN(c3ccccc3)CN2C(=O)CC1c1c(Cl)cccc1Cl` (stereo not given), the inhibition was 23.8%. Take `Cc1cccc(COCC(CC(C)C)N2CCN(C(=O)c3ccc(C(F)(F)F)cc3)CCC2=O)c1` (stereo not given): the inhibition is -9%.

On to `COc1ccc(CNCC(O)(c2ccc(Cl)cc2)c2ccc(Cl)cc2)cc1`, for which the inhibition was 0%. The result for `COCCCNc1ncnc2c1[nH]c1ccccc12` reads 16.1%; that for `O=C(CN(c1ccc(Br)cc1)S(=O)(=O)c1ccc(Cl)c([N+](=O)[O-])c1)NCCc1ccccc1`, -3.9%; that for `COc1ccc(S(=O)(=O)N2CCOC2CNC(=O)C(=O)NCCc2ccc(OC)c(OC)c2)cc1C` (stereo not given), 52.2% (active). With `COc1cc(/C=N/NC(=O)CN2CCOCC2)ccc1OCc1ccccc1` the figure was -5.3%; with `Cc1ccc(NCc2ccc(Cl)nc2)c(NCc2ccc(Cl)nc2)c1`, -88.3%; with `CCOC(=O)N1CCN(C(=O)C2CCN(CC3CCCCC3)CC2)CC1`, -10.5%. The result for `Cc1ccnc(NC(=O)C(C)n2cc([N+](=O)[O-])cn2)c1` (stereo not given) reads -10.1%; that for `CCOc1cc(N2CCOCC2)c(OCC)cc1NC(=O)Cc1ccc(OC)c(OC)c1`, 53.1% (active). In the case of `O=C(CSc1nnc(SCc2ccccc2)s1)N/N=C/C=C\c1ccco1`, the inhibition was -23%.

In the case of `COc1cc(CN2CCN(Cc3ccc(C)cc3)C(CCO)C2)cc(OC)c1O` (stereo not given), the inhibition is 61.9% (active). With `COc1ccc(N/C=C(\C(C)=O)c2ccc(OC)c(OC)c2)cc1OC` the figure was 42.8%; with `CSc1ccc(/C=N/NC(=O)CN2CCN(Cc3ccccc3Cl)CC2)cc1`, 0.4%.

For the molecule `CCN1C(=O)C(C)S/C1=N\S(=O)(=O)c1ccc(Cl)s1` (stereo not given), the inhibition was -0.5%. For the molecule `O=c1[nH]c(SCC2CCCCO2)nc2ccccc12` (stereo not given), the inhibition is -2.3%. The result for `O=C(N/C(=C\c1ccco1)C(=O)N1CCCC1)c1cccs1` reads 8.5%. The result for `CSc1sc(C)cc1C1C(C#N)=C(N)N(c2cccnc2)C2=C1C(=O)CCC2` (stereo not given) reads 13.3%.

Regarding `Cc1cc(=O)n2ccsc2n1`, the inhibition is -2.4%. The result for `CCCSc1cc(NCCOC(C)=O)c([N+](=O)[O-])c2nonc12` reads 57.6% (active); that for `O=C(Oc1ccc(Cl)c2ccccc12)N1CCCCC1`, -3.1%. The result for `O=C(Cn1c(NCCCO)nc2ccccc21)c1cccc(Br)c1` reads 4.9%. The result for `Nc1nc(SCC(=O)NCCOCCO)nc2sc3c(c12)CCCC3` reads 2.8%; that for `COc1cc(N=c2ssnc2Cl)cc(OC)c1`, 27.3%; that for `CCCC(=O)NC(c1ccccc1Cl)c1c(O)ccc2ccccc12` (stereo not given), 13.4%.

Regarding `COc1ccc(N=Cc2cc(Cc3ccccc3Cl)cc([N+](=O)[O-])c2O)cc1OC`, the inhibition was 54.9% (active). The result for `CCCCN1C(=O)/C(=C(/C#N)C(N)=O)c2ccccc21` reads 36.9%; that for `COc1ccc(OC)c(-c2csc(NC(=O)c3ccc(OCC4CCCO4)cc3)n2)c1` (stereo not given), 104% (active); that for `O=C(C[n+]1ccccc1)N/N=C/c1cccs1`, -14%. The result for `O=C(Nc1ccccc1)C1=C[C@@H](c2ccc(Br)cc2)C[C@@H](OCCCCO)O1` reads 12.2%; that for `COc1cc(C(F)(F)F)nc(-c2ccccn2)n1`, 4.9%. The result for `O=C(NCc1ccccc1)C1=C[C@@H](c2csc3ccccc23)C[C@@H](OCCCCO)O1` reads 53.8% (active); that for `Cc1ccc(Nc2nc(-c3c(C)nc4ncccn34)cs2)cc1`, 18.6%; that for `O=C1c2ccccc2-c2onc3ccc(NCCCn4ccnc4)c1c23`, 14.4%. With `N#Cc1ccc(C(=O)Nc2cc(S(=O)(=O)N3CCCC3)ccc2OCC(F)(F)F)cc1`, the inhibition was -0.6%.

With `O=C(Nc1cccc(S(=O)(=O)N2CCCCC2)c1)c1ccc(OCC2CCCO2)cc1` (stereo not given), the inhibition is 2.6%. For the molecule `Cc1c(Br)c([N+](=O)[O-])nn1CC(=O)NCCc1c[nH]c2ccccc12`, the inhibition was 6.1%.

On to `CCC(=O)Nc1cc2[nH]c(=O)cc(C)c2cc1C`, for which the inhibition was 54.6% (active). `COc1c(Cl)cc(C(=O)Nc2ccccc2C(=O)O)cc1Cl`: the inhibition is 0.7%. Regarding `O=C(COc1ccc2ccccc2c1)Nc1ccc2c3c(cccc13)CC2`, the inhibition was -1.8%.

Take `CC1(C)CC(=O)C2=C(C1)NC(=O)CC2c1ccc(F)cc1` (stereo not given): the inhibition is -3.1%.

For the molecule `COc1ccc(CNS(=O)(=O)NCc2ccc(C)cc2)cc1`, the inhibition is -7.2%. With `O=C(O)c1ccc(COc2ccc3ccccc3c2/C=C2/NC(=O)N(c3ccccc3)C2=O)cc1` the figure was 22.6%. The result for `COc1ccc(CN2CCN(C(=O)c3cc(OC)c(OC)c(OC)c3)CC2)cc1OC` reads -8.2%; that for `Cc1ccc(CNC(=O)CCc2nc3ccccc3c(=O)[nH]2)cc1`, 2.2%; that for `COc1ccc(CCNC(=O)c2ccc(SC)cc2OC)cc1`, -1.4%. With `CCN(CC)c1ccc(C=Nc2ccc(C)cc2C)c(O)c1` the figure was 36.9%; with `O=c1[nH]c2ccccc2n2c(-c3ccncc3)nnc12`, 0.5%; with `CCN(C(=O)CSc1nnc(-c2ccncc2)n1-c1ccccc1)C1CCS(=O)(=O)C1` (stereo not given), -2.5%.

Regarding `CC(=O)OCCCNc1cc(Sc2ccc(Cl)cc2)c2nonc2c1[N+](=O)[O-]`, the inhibition is 56.3% (active).

As for `Cc1ccc(S(=O)(=O)/N=C2/C=C(C3C(=O)CC(C)(C)CC3=O)C(=O)c3ccccc32)cc1`, the inhibition is -3.6%. With `CCS(=O)(=O)c1ccc2oc(=O)c(/C=C(\O)c3ccc(Cl)cc3)nc2c1` the figure was 17.4%; with `COc1ccc2o/c(=N/NC(=S)Nc3ccccc3)c(C(N)=O)cc2c1`, 7.1%; with `CCCN1C(=O)S/C(=C\c2ccc(N3CCOCC3)o2)C1=O`, 52.4% (active). With `CCOC(=O)C(=O)Nc1ccc([N+](=O)[O-])cc1OC` the figure was 16.8%; with `COc1ccc(NC(=S)Nc2ccc3cn[nH]c3c2)cc1`, 48.7%. As to `COc1ccc(C(=O)NCc2ccc(Cl)c(Cl)c2)cc1OC`, the inhibition is -0.1%. With `O=C(Oc1c(Cl)cc(Cl)c2cccnc12)c1cccs1` the figure was 1.8%; with `COc1ccc(NC(=O)c2ccccc2NC(=O)CSc2ccccc2)cc1`, 2.1%; with `COn1c(C)c(C(C)=O)c2c3no[n+]([O-])c3ccc21`, 8.2%. With `CC(=O)Nc1cc(N=Cc2ccc(O)cc2O)c(Cl)cc1Cl`, the inhibition was 44.8%. As for `CC(C)(C)n1nnnc1SCC(=O)Nc1nn(-c2ccccc2)nc1C(N)=O`, the inhibition is 0.7%. As for `COc1ccc(N2CCN(C(=O)c3ccc(SC)cc3OC)CC2)cc1`, the inhibition is 21.7%. With `CCN(CC)P(=O)(Nc1ccc(C)cc1Br)c1ccc(N(C)C)cc1NC(=O)c1ccco1` (stereo not given) the figure was 53% (active); with `CCOC(=O)N1CCC(N2C(=O)c3ccccc3C2Nc2cc(Cl)c(OC)cc2OC)CC1` (stereo not given), 21.3%. The result for `Cc1ccc(NC(=O)C(Nc2ccccc2)c2ccccc2)cc1` (stereo not given) reads 1.5%; that for `Cc1ccc(NC(=S)Nc2cccc3cnccc23)c(C)c1`, 25.7%; that for `COc1cc(CNc2ccc(N3CCCC3)cc2)ccc1OCc1ccccc1F`, 55.7% (active). With `CCCNC(=O)c1ccc2nc(-c3ccccc3)c(-c3ccccc3)nc2c1` the figure was 11.1%; with `CCC(C)N(C(=O)CSc1nc(-c2ccccc2)cs1)C1CCS(=O)(=O)C1` (stereo not given), 3.2%; with `COc1cc(-c2nc3ccccn3c2/N=C/c2cccc(OC)c2O)ccc1O`, 61.6% (active).

Regarding `O=C(O)C1CN(c2ncccc2[N+](=O)[O-])C1`, the inhibition was 26.1%. The result for `Cc1cc(C(=O)CSCCCn2c(=O)[nH]c3ccccc32)c(C)n1C` reads -21.9%. The result for `O=C(CNCCC1=CCCCC1)Nc1ccccc1N1CCCCC1` reads -0.7%; that for `Cc1cc(C)c(O)c(N)c1`, 61.3% (active); that for `CCCCn1c(NC(C)=O)c(C#N)c2nc3ccccc3nc21`, 57% (active). With `CNC[C@H](O)c1ccc(O)c(O)c1` the figure was 59% (active). In the case of `Nc1cc(Cl)ccc1N1CCOCC1`, the inhibition is -3.8%. For `O=c1cc(N2CCCCCC2)[nH]c(=O)n1-c1ccccc1Cl`, the inhibition is -6.5%. Consider `CCn1cc(C(=O)N2CCc3ccccc32)c(=O)c2cc(S(=O)(=O)N3CCCCCC3)ccc21`, for which the inhibition was 5.7%.

As to `CCC(Sc1ncccc1C(=O)O)C(=O)N1CCCC1` (stereo not given), the inhibition is -5.9%. With `S=C(Nc1ccccc1Cl)N1CCCC1` the figure was 13.6%. With `COc1ccc([C@H](C)NC[C@H](O)c2ccc(O)c(NC=O)c2)cc1`, the inhibition was 10.4%. In the case of `O=C(Nc1ccc(NC(=O)c2cccs2)cc1)c1cccnc1`, the inhibition was -2.7%. The result for `S=C(Nc1ccc2nccnc2c1)N1CCOCC1` reads 69.2% (active); that for `CC1=CC(=O)C(C(C)C)=CC1=NC(=O)c1ccc(C)cc1`, 79% (active). In the case of `CCOc1cc(CNc2ccc(S(N)(=O)=O)cc2)cc(Cl)c1OC`, the inhibition was 2.7%. The result for `N#Cc1nc(-c2cccs2)oc1NCC1CCCO1` (stereo not given) reads 0.2%; that for `c1ccc(COc2ccc(OCCN3CCCC3)cc2)cc1`, 16.3%. The result for `Cn1c(=O)c2c(nc(N3CCCC3)n2CC(O)CO)n(C)c1=O` (stereo not given) reads -12.4%; that for `COc1ccc(NC2=C(Cl)C(=O)N(CCc3ccccc3)C2=O)cc1`, 4.8%. With `Cn1c(=O)[nH]c(=O)c2c1nc(SCCN1CCOCC1)n2Cc1ccccc1` the figure was 6.9%.

For the molecule `O=S(=O)(NCc1ccccc1)c1cccc(S(=O)(=O)N2CCOCC2)c1`, the inhibition was 4.1%. With `COc1ccc(-c2cc(CNC(=O)CN3CCN(C)CC3)on2)cc1` the figure was 20.4%; with `COc1ccc(C(=O)Nc2cccc(C(C)=O)c2)c(OC)c1OC`, 8.1%; with `CCN(CC(=O)Nc1ccc2c(c1)OCCO2)CC(=O)Nc1ccc2c(c1)OCO2`, 5.7%. With `CCN(CC)c1ccc(NC(=O)c2ccccc2)cc1S(=O)(=O)Nc1ccccc1OC` the figure was 9.4%.
